# Screening data (PubChem)
# CHX counter – affects cycloheximide protein synthesis inhibition readout, counter-screen; 12% of 300,000 active; cell reporter, cycloheximide protein synthesis inhibition counterscreen; max response, %; in the data active = max response mostly above about 13%, no sharp cut-off; inactive = mostly below about 14%; also: read at 38.3 µM for the half of the compounds with a filed dose; 0% is about no effect
# Shiga inhibitor – blocks Shiga toxin action in Vero cells; inhibition, % at 38.7 µM; Vero cells, Shiga toxin protein synthesis inhibition reporter; 9.2% of 290,000 active; AID 2315; in the data active = inhibition mostly above about 28%, no sharp cut-off; inactive = mostly below about 43%; also: 0% is about no effect
# NS1 function inh – inhibitors of influenza NS1 protein function | Potency, µM (series often up to 46.1 µM), inactives show top-dose activity, positive = more growth | 0.4% of 270,000 active | AID 2326; calls by dose curve; also: potency is read from the fitted curve at half-maximal effect; actives are rising curves; nearly all actives have a fitted effect of over 50% in size
#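 Recovery from NS1-induced slow growth read by OD600 in budding yeast switched to galactose assay medium (pH 6.0, -URA) at 1:100 dilution. Compound 23 nl per well; the matching strain lacking NS1 serves as control.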
# Pf growth 96h – P. falciparum growth inhibition at 96 hours; P. falciparum luciferase reporter growth, 96 h; Potency, µM (titrated, usually from 28.7 µM), for inactives: at the highest dose activity change, negative = inhibition, hits mostly inhibitors; 6.9% of 320,000 active; also: potency is read from the fitted curve at half-maximal effect; % is scaled to controls: 0 for no effect and ±100 for the full control effect
#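 Cell-based qHTS: luciferase-tagged P. falciparum in erythrocytes (2% hematocrit, 0.05% parasitemia final) incubated with compounds for 96 hours, 37 C, 5% CO2; luciferase detection reagent then added and luminescence measured.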
# Pf growth 48h – inhibits P. falciparum growth in the first generation, 48 h; P. falciparum luciferase growth in erythrocytes, 48 h; Potency, µM (doses to about 28.7 µM), for the others: at the top dose activity change, negative = inhibition, actives largely listed as inhibitors; 5.9% of 310,000 active; AID 504832; also: potency is read from the fitted curve at half-maximal effect; % is scaled to controls: 0 for no effect and ±100 for the full control effect
#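 Firefly luciferase activity from engineered P. falciparum reports growth; inhibitors lower the luminescent signal. Cultures contained 2% hematocrit erythrocytes at 0.1% final parasitemia.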
# The depositor's hits bear a star; i = inactive; ? = inconclusive; . = no result given; [ ] = remark or other dose. Most compounds without a hit are left out; they make up all but 21% or so of the library. Unless noted, calls follow the shape of the dose curve; as a rule, active = well fitted inhibition curve with a large enough effect; inconclusive = small, poorly fitted or top-dose-only effect, or another doubt; inactive = no such curve, though single readings can be large or run the other way.
SMILES,CHX counter,Shiga inhibitor,NS1 function inh,Pf growth 96h,Pf growth 48h
Cc1ccccc1OCCC(=O)NCCc1ccc(S(N)(=O)=O)cc1,-3,-9,5%,-26%,7%
COc1ccc(-c2ccc(SCC(=O)Nc3cc(C)on3)nn2)cc1OC,22*,100*,-37%,104%,35%
Cc1ccccc1Nc1cc(=O)oc2ccccc12,7,17,-47%,13µM*,.
Cc1ccc(S(=O)(=O)N2CCC(=O)N(C(COCc3ccc(Cl)c(Cl)c3)Cc3ccccc3)CC2)cc1 (stereo unspecified),-3,-12,19%,?,9.3µM*
Cc1ccc(C)c(/C=N/Nc2nc3ccccc3c(=O)n2O)c1,22*,34*,6%,7%,34%
Cc1ccc(SCC(c2ccccc2)N2CCN(CC(C)C)CCC2=O)cc1 (stereo unspecified),42*,89*,.,.,.
Cc1ccc(-c2csc(NC(=O)CSc3nc4ccccc4[nH]3)n2)cc1,9,-8,29%,30%,-3%
O=C(Nc1ccccc1)OCCN1CCN(Cc2ccccc2)CCC1=O,5,-11,18%,18%,31%
COc1ccc(O[C@H]2C=C[C@@H](c3ccccc3)O[C@@H]2COC(=O)CC/C(C)=N/OC[C@@H](O)[C@H]2O[C@@H]3OC(C)(C)O[C@@H]3[C@H]2O)cc1,-1,-7,-43%,?,?
O=C(NC1(C(F)(F)F)NC(=O)N(CC2CCCCC2)C1=O)c1ccco1 (stereo unspecified),-8,-7,-4%,?,12%
O=C(Nc1nc2ccccc2[nH]1)NC1CCCCC1,46*,81*,2%,81%,184%
CC(Nc1nc(=S)nc(Nc2ccc(F)cc2)[nH]1)c1ccccc1 (stereo unspecified),-3,.,?,10µM*,12µM*
CN(C)c1cc[n+](/C(C(=S)Nc2ccc(SC(F)F)cc2)=C(/[O-])c2ccccc2)cc1,9,19,.,2.1µM*,4.7µM*
CCN(CC)c1ccc(NC(=O)c2ccc(Br)o2)c(C)c1,16,28*,-2%,.,7.4µM*
Cc1cccc(NC(=S)NC(=O)c2cc(-c3ccccc3)nc3ccccc23)c1,-2,-13,18%,11%,-18%
CC1CN(Cc2ccccn2)CCC1=O (stereo unspecified),-2,3,3%,-18%,-7%
C=CCn1c(SCC(=O)c2ccc(F)cc2)nnc1-c1ccc2c(c1)OCO2,-2,-10,.,?,-5%
C/C(=N\NC(=O)CC(C)C)c1ccc(Cl)c(Cl)c1,9,3,3%,?,37%
CCN(CC)S(=O)(=O)c1cccc(NC(=O)COC(=O)C2CC3C=CC2C3)c1 (stereo unspecified),2,15,-9%,?,?
c1ccc(CCc2cccnc2)nc1,.,.,-4%,.,.
O=C1/C(=C/c2ccc3c(c2)OCO3)N2CCC1CC2,-3,-4,4%,-28%,15%
Cc1cc(C)cc(OCC(=O)NCC2CCCO2)c1 (stereo unspecified),24*,100*,-3%,81%,126%
Cc1ccc(CNC(=O)CCCCn2c(=O)[nH]c3ccsc3c2=O)cc1,0,-10,.,10µM*,-4%
COC(=O)c1ccccc1NC(=O)c1cc([N+](=O)[O-])nn1Cc1ccccc1,-1,-11,4%,0.66µM*,-4%
COCCNC(=S)N/N=C/c1ccc(-c2ccc([N+](=O)[O-])cc2)o1,-2,13,-3%,?,1%
SMILES,CHX counter,Shiga inhibitor,NS1 function inh,Pf growth 96h,Pf growth 48h
CSc1ccc(/C=N/n2c(C)cc(C)cc2=O)cc1,27*,112*,-10%,49%,0%
CCCCCOC(=O)c1ccc(OC(=O)c2cncc(Br)c2)cc1,21*,27,-9%,0%,54%
O=C(Nc1ccc(Oc2cccnc2)nc1)c1ccc(C(F)(F)F)cc1,17,19,-3%,?,?
COc1ccc(S(=O)(=O)N2CCCCC2)cc1NC(=O)c1cnc(C)cn1,.,.,.,-12%,-12%
Cc1cnc([N+](=O)[O-])n1CCOC(=O)NC(=O)c1ccccc1,-1,-1,.,?,-17%
COc1cccc(C(=O)Oc2ccc3ccc(=O)oc3c2)c1,-2,-4,0%,12%,.
COc1ccc(Cn2c(C3CCCCC3)nc3c(c(=O)c4ccccc4n3C)c2=O)cc1,2,21,-4%,2.3µM*,3.3µM*
Cc1ccccc1NC(=O)c1cc2ccccn2n1,52*,67*,-4%,278%,204%
Cc1c(Br)c([N+](=O)[O-])nn1CC(=O)Nc1ccc(C(N)=O)cc1,-1,-7,-1%,26%,6%
Cc1cc2nc(N3C(=O)CNC3=S)sc2cc1C,23*,20,-32%,-3%,49%
Nc1nc(-c2ccccc2)c(-c2ccc([N+](=O)[O-])cc2)s1,2,12,-5%,-3%,-13%
O=C(NCc1ccc2c(c1)OCO2)c1ccccc1,6,-2,.,22%,13%
Cc1ccc(-n2c(C)cc(/C=N/NC(N)=S)c2C)cc1,19*,-12,4%,126%,?
O=C(O/N=C1/CCCc2occc21)c1ccc(Cl)cc1Cl,54*,86*,3%,35%,?
O=C(NNC(=S)NCCc1ccccc1)c1ccc(Br)s1,-1,-2,2%,9.3µM*,4%
O=S(=O)(NC1CCCCC1N1CCN(c2ccc(F)cc2)CC1)c1ccc(Cl)cc1 (stereo unspecified),9,32,-13%,?,13µM*
O=C(CN1C2CCC1CC(NC(=O)Nc1ccccc1)C2)NCc1ccco1 (stereo unspecified),15,34,-9%,30%,-5%
CN(Cc1ccccc1)c1nc(-c2ccc(F)cc2)cc(C(F)(F)F)n1,-3,-2,.,.,.
O=C(CCC(=O)N1CCCC(Nc2ccccc2)C1)c1ccc(F)cc1 (stereo unspecified),-3,1,6%,11%,2%
O=C(O)c1cc2c(s1)CCCC2,-3,-2,-48%,70%,34%
COc1ccc(-c2csc3nc(C)nc(N4CCN(C(C)=O)CC4)c23)cc1OC,15,-37,-4%,5%,4.1µM*
CSc1ncc2c(n1)-c1cc(C)ccc1SC2,-2,-20,3%,9%,4%
CCOC(=O)C1CCCN(/C=C2\SC(=S)N(CC)C2=O)C1 (stereo unspecified),7.9*,16,-5%,-15%,-15%
Cc1ccccc1C(=O)Nc1nnc(CC(=O)N/N=C/c2ccncc2)s1,-1,1,7%,103%,1%
Cc1oc2ccc(O)cc2c1C(=O)OC(C)C,22*,55,0%,-33%,64%
CC(C)CCc1c(O)nc(SCC(C)C)[nH]c1=O,-1,32,-2%,29%,0%
